Here are results for 35 compounds from PubChem BioAssay (Tox21).

Results filed as inconclusive are left out. Active and inactive are the calls of the source. Unless noted, calls follow the shape of the full dose curve.
% is scaled to controls: 0 for no effect and ±100 for the full control effect.

The first assay in a line: qHTS assay to identify small molecule agonists of the vitamin D receptor (VDR) signaling pathway - cell viability counter screen (AID 743224; active = well fitted cell-killing curve with a large enough effect in the repeat runs; also: nearly all actives have a fitted effect of over 50% in size). As to conditions: VDR-bla HEK293T viability, CellTiter-Glo luminescence, 16 h; series mostly up to 62.6 µM; activity change, negative = cytotoxicity: at the top concentration. The method, boiled down: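 Viability is measured in the same wells as the VDR-bla reporter assay: after 16 h compound treatment and 2 h substrate loading, CellTiter-Glo is added and luminescence read 30 min later.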
On the technique in general: qHTS replaces the single test concentration by a dilution series.
Take `CCC(=O)O[C@]1(C(=O)CCl)[C@@H](C)C[C@H]2[C@@H]3CCC4=CC(=O)C=C[C@]4(C)[C@@]3(F)[C@@H](O)C[C@@]21C`: the “activity change, negative = cytotoxicity” value is 3.7% (inactive). As to `CCC(C)O` (centres undefined), the “activity change, negative = cytotoxicity” value was 2.03% [at 81.1 µM] (inactive).

In the case of `COC(C)(C)CCO`, the “activity change, negative = cytotoxicity” value was 1.08% (inactive). Turning to `CCCCC(=O)OCC(=O)[C@H]1[C@H](C)C[C@H]2[C@@H]3C[C@H](F)C4=CC(=O)C=C[C@]4(C)[C@@]3(F)[C@@H](O)C[C@@]21C`, the “activity change, negative = cytotoxicity” value was 11.7% (inactive). Regarding `N=c1ccn2c(n1)O[C@H]1[C@H](O)[C@@H](CO)O[C@H]12`, the “activity change, negative = cytotoxicity” value was -6.19% (inactive). As to `O=C(O)c1ccc(S(=O)(=O)O)cc1C(=O)O`, the “activity change, negative = cytotoxicity” value was 3.12% [at 81.1 µM] (inactive). Turning to `c1cc(CCCc2ccncc2)ccn1`, the “activity change, negative = cytotoxicity” value is 0.795% (inactive). For `Cc1ccc(C(C)OC(=O)C2(C)CCC(C(=O)O)C2(C)C)cc1` (centres undefined), the “activity change, negative = cytotoxicity” value was 9.76% (inactive). As to `Nc1cccc([N+](=O)[O-])c1`, the “activity change, negative = cytotoxicity” value was 6.44% (inactive). Still for that read-out and setting: for `C[N+](C)(C)CCOC(=O)CCC(=O)OCC[N+](C)(C)C` the value was -0.267% (inactive). Still for that read-out and setting: for `CC1(c2ccccc2)OC(C(=O)O)=CC1=O` (centres undefined) the value was 8.66% (inactive); for `CCCCC(CC)COC(=O)CCCCCCCCC(=O)OCC(CC)CCCC` (centres undefined), 3.06% (inactive); for `CCOC(=O)COC(=O)c1cc(Oc2ccc(C(F)(F)F)cc2Cl)ccc1[N+](=O)[O-]`, 1.9% (inactive). As to `CC(CSC(=O)c1ccccc1)C(=O)N1C[C@@H](Sc2ccccc2)C[C@H]1C(=O)O` (some centres undefined), the “activity change, negative = cytotoxicity” value was 1.27% [at 29.1 µM] (inactive). Turning to `CCCCO`, the “activity change, negative = cytotoxicity” value is 12.7% (inactive).

`CCCn1cnc2c1c(=O)n(CCCCC(C)=O)c(=O)n2C`: the “activity change, negative = cytotoxicity” value was -0.198% (inactive). In the case of `CC1=CC[C@H](C(C)C)C=C1`, the “activity change, negative = cytotoxicity” value was 2.38% (inactive). As for `OC[C@H]1O[C@@H](OCCc2ccc(O)cc2)[C@H](O)[C@@H](O)[C@@H]1O`, the “activity change, negative = cytotoxicity” value was 3.02% (inactive). As to `C/C=C/C=C/CO`, the “activity change, negative = cytotoxicity” value is -1.95% (inactive).

For `CCCCCCCN`, the “activity change, negative = cytotoxicity” value was -2.02% [at 81.1 µM] (inactive). For the compound `CCOC(=O)C(F)(F)F`, the “activity change, negative = cytotoxicity” value is 15.8% (inactive). Take `CN1Cc2cc(C(=O)N3CCC(C4CCNCC4)CC3)ccc2NC(CC(=O)O)C1=O` (centres undefined): the “activity change, negative = cytotoxicity” value was 10.6% (inactive).

Regarding `O=C1OC(CN2CCOCC2)CN1/N=C/c1ccc([N+](=O)[O-])o1` (centres undefined), the “activity change, negative = cytotoxicity” value was -5.57% (inactive). The same measure, in the same setting: for `CCOC(=O)C(=O)CCc1ccccc1` the value was 3.19% (inactive); for `O=C(Cl)c1cc(C(=O)Cl)cc(C(=O)Cl)c1`, -16.2% (inactive).

A further assay in a line: qHTS assay to identify small molecule antagonists of the vitamin D receptor (VDR) signaling pathway - cell viability counter screen (AID 743225; active = well fitted cell-killing curve with a large enough effect in the repeat runs; also: nearly all actives have a fitted effect of over 50% in size). The settings on record: VDR-bla HEK293T viability, CellTiter-Glo luminescence, 16 h; series mostly up to 61 µM; viability change, negative = cytotoxic: at the top concentration. The method, boiled down:
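Cytotoxicity counter screen read by CellTiter-Glo luminescence (30 min, room temperature) in the same wells as the VDR-bla antagonist readout. HEK 293T VDR-UAS-bla cells had 16 h at 37C with compound and 3 nM (final) 1-alpha,25-dihydroxyvitamin D3, then 2 h with FRET substrate.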
For `CCC(C)O` (centres undefined), the “viability change, negative = cytotoxic” value was 21.8% [at 78.8 µM] (inactive). Take `COC(C)(C)CCO`: the “viability change, negative = cytotoxic” value was 12.9% (inactive). Take `CCCCC(=O)OCC(=O)[C@H]1[C@H](C)C[C@H]2[C@@H]3C[C@H](F)C4=CC(=O)C=C[C@]4(C)[C@@]3(F)[C@@H](O)C[C@@]21C`: the “viability change, negative = cytotoxic” value was 7.4% (inactive).

As for `Cc1ccc(C(C)OC(=O)C2(C)CCC(C(=O)O)C2(C)C)cc1` (centres undefined), the “viability change, negative = cytotoxic” value was 19.8% (inactive). Regarding `Nc1cccc([N+](=O)[O-])c1`, the “viability change, negative = cytotoxic” value is 12.7% (inactive). In the case of `CCCCC(CC)COC(=O)CCCCCCCCC(=O)OCC(CC)CCCC` (centres undefined), the “viability change, negative = cytotoxic” value is 5.35% (inactive). In the case of `CCCn1cnc2c1c(=O)n(CCCCC(C)=O)c(=O)n2C`, the “viability change, negative = cytotoxic” value is 10.4% (inactive).

Regarding `CN1Cc2cc(C(=O)N3CCC(C4CCNCC4)CC3)ccc2NC(CC(=O)O)C1=O` (centres undefined), the “viability change, negative = cytotoxic” value was 0.54% (inactive). With `CCOC(=O)C(=O)CCc1ccccc1`, the “viability change, negative = cytotoxic” value was 6.44% (inactive).

The next assay can be described thus: qHTS assay to identify small molecule agonists of the NFkB signaling pathway - cell viability counter screen (AID 1159515). Also: nearly all actives have a fitted effect of over 55% in size. The settings on record: NFkB-bla ME-180 viability, CellTiter-Glo luminescence, 5 h; series mostly up to 61 µM; activity, negative = cytotoxic: at the top concentration. An outline of the steps: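 Multiplexed viability readout: after the 5 hr compound exposure and 1.5 hr FRET substrate step, CellTiter-Glo reagent went into the same NFkB-bla ME-180 wells; ATP luminescence was measured after 30 min at room temperature.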
With `CCC(=O)O[C@]1(C(=O)CCl)[C@@H](C)C[C@H]2[C@@H]3CCC4=CC(=O)C=C[C@]4(C)[C@@]3(F)[C@@H](O)C[C@@]21C`, the “activity, negative = cytotoxic” value was -6.53% (inactive). In the case of `CCC(C)O` (centres undefined), the “activity, negative = cytotoxic” value is -1.46% [at 78.8 µM] (inactive). On the same count and under the same terms, as for `Cc1cc(C(=O)O)ccc1[N+](=O)[O-]`, the figure is 9.1% (inactive). As for `COC(C)(C)CCO`, the “activity, negative = cytotoxic” value is -5.31% (inactive). With `CCCCC(=O)OCC(=O)[C@H]1[C@H](C)C[C@H]2[C@@H]3C[C@H](F)C4=CC(=O)C=C[C@]4(C)[C@@]3(F)[C@@H](O)C[C@@]21C`, the “activity, negative = cytotoxic” value is -25.6% (inactive). As for `CCCCCCCCCOS(=O)(=O)O`, the “activity, negative = cytotoxic” value was 3.36% (inactive). Take `N=c1ccn2c(n1)O[C@H]1[C@H](O)[C@@H](CO)O[C@H]12`: the “activity, negative = cytotoxic” value was 7.52% (inactive).

Turning to `C[C@H](CCC(=O)O)[C@H]1CC[C@H]2[C@@H]3CC[C@@H]4C[C@H](O)CC[C@]4(C)[C@H]3C[C@H](O)[C@]12C`, the “activity, negative = cytotoxic” value was -10.9% [at 78.8 µM] (inactive).

Regarding `CNCCCCOc1ccccc1Cc1ccccc1`, the “activity, negative = cytotoxic” value is -2.84% (inactive). In the case of `CC1=CC=C(C(C)C)CC1`, the “activity, negative = cytotoxic” value was -3.51% (inactive).

`O=C(O)c1ccc(S(=O)(=O)O)cc1C(=O)O`: the “activity, negative = cytotoxic” value is -4.66% [at 78.8 µM] (inactive). Same read-out and setting: for `c1cc(CCCc2ccncc2)ccn1` the value was -3.94% (inactive).

With `Cc1ccc(C(C)OC(=O)C2(C)CCC(C(=O)O)C2(C)C)cc1` (centres undefined), the “activity, negative = cytotoxic” value is 5.86% (inactive). For the compound `CCOc1ccc(O)cc1`, the “activity, negative = cytotoxic” value is 6.15% (inactive). Take `Nc1cccc([N+](=O)[O-])c1`: the “activity, negative = cytotoxic” value was -14% (inactive). Take `C[N+](C)(C)CCOC(=O)CCC(=O)OCC[N+](C)(C)C`: the “activity, negative = cytotoxic” value was -18% (inactive). For the compound `CC1(c2ccccc2)OC(C(=O)O)=CC1=O` (centres undefined), the “activity, negative = cytotoxic” value was 5.75% (inactive). As to `CCCCC(CC)COC(=O)CCCCCCCCC(=O)OCC(CC)CCCC` (centres undefined), the “activity, negative = cytotoxic” value is 4.58% (inactive). Turning to `CCOC(=O)COC(=O)c1cc(Oc2ccc(C(F)(F)F)cc2Cl)ccc1[N+](=O)[O-]`, the “activity, negative = cytotoxic” value is -1.01% (inactive).

With `CC(CSC(=O)c1ccccc1)C(=O)N1C[C@@H](Sc2ccccc2)C[C@H]1C(=O)O` (some centres undefined), the “activity, negative = cytotoxic” value was -21% [at 28.5 µM] (inactive). On the same count and under the same terms, as for `CCCCO`, the figure is -17.3% (inactive); as for `CCCn1cnc2c1c(=O)n(CCCCC(C)=O)c(=O)n2C`, 4.74% (inactive). Still for that read-out and setting: as for `ClCCOCCOCCCl`, the figure is -1.87% (inactive); as for `CC1=CC[C@H](C(C)C)C=C1`, -10.8% (inactive); as for `OC[C@H]1O[C@@H](OCCc2ccc(O)cc2)[C@H](O)[C@@H](O)[C@@H]1O`, -2.16% (inactive).

As to `Cc1ccc(C(=O)Oc2ccc(C(O)CNC(C)(C)C)cc2OC(=O)c2ccc(C)cc2)cc1` (centres undefined), the “activity, negative = cytotoxic” value is -15.5% (inactive). Take `C/C=C/C=C/CO`: the “activity, negative = cytotoxic” value is -13.6% (inactive). As for `CCCCCCCN`, the “activity, negative = cytotoxic” value was -6.5% [at 78.8 µM] (inactive).

Take `CCOC(=O)C(F)(F)F`: the “activity, negative = cytotoxic” value is 1.94% (inactive).

Regarding `CN1Cc2cc(C(=O)N3CCC(C4CCNCC4)CC3)ccc2NC(CC(=O)O)C1=O` (centres undefined), the “activity, negative = cytotoxic” value was 4.83% (inactive). Still for that read-out and setting: for `O=C1OC(CN2CCOCC2)CN1/N=C/c1ccc([N+](=O)[O-])o1` (centres undefined) the value was -12.9% (inactive). As for `CN(C)CCCN1c2ccccc2Sc2ccccc21`, the “activity, negative = cytotoxic” value is -14.2% (inactive).

As for `CCOC(=O)C(=O)CCc1ccccc1`, the “activity, negative = cytotoxic” value is 3.24% (inactive). The same measure, in the same setting: for `O=C(Cl)c1cc(C(=O)Cl)cc(C(=O)Cl)c1` the value was -29.5% (inactive); for `CC(=O)c1ccc2c(c1)N(CCCN1CCC(CCO)CC1)c1ccccc1S2`, -5.75% (inactive).
